Assay results as given in PubChem BioAssay (NCATS).
Inconclusive results are not listed. The source made the active and inactive calls. Calls follow the shape of the dose curve; as a rule, active = well fitted curve in the direction sought with a large enough effect; inconclusive = small, poorly fitted or top-dose-only effect, or another doubt; inactive = no such curve, though single readings can be large; an effect the other way counts as inactive or inconclusive.

What was measured:
NIH3T3 = experiment: qHTS assay to identify novel small-molecules to repurpose for Merkel cell carcinoma treatment (AID 1296009); conditions: MCC and control cell lines, CellTiter-Glo viability, 72 h; at 44.8 µM (top of the series) unless noted; also: nearly all actives have a fitted effect of over 60% in size
Outline: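 Cells were treated for 72 hr at 37 degree celsius with compounds in 8- or 11-point dose response. Viability was read by CellTiter-Glo luminescence, normalized to no-cell (cytotoxicity) and DMSO controls.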

C33A = experiment: Primary qHTS to identify gynecologic anti-cancer compounds using libraries of approved drugs and bioactive compounds (AID 1345084); conditions: Gynecologic cancer cell panel viability, ATPlite luminescence, 48 h; series mostly up to 57.5 µM; also: % is scaled to controls: 0 for no effect and ±100 for the full control effect; nearly all actives have a fitted effect of over 55% in size
Outline: (§1)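 Cytotoxicity screen measuring ATP content by luciferase luminescence. Each compound is applied at five concentrations for 48 h at 37 C with 5% CO2.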

CAOV3 = experiment: as above; conditions: Gynecologic cancer cell panel viability, ATPlite luminescence, 48 h; series mostly up to 57.5 µM
Outline: as §1

CASKI = experiment: as above; conditions: Gynecologic cancer cell panel viability, ATPlite luminescence, 48 h; series mostly up to 57.5 µM
Outline: as §1

Es-2 = experiment: as above; conditions: Gynecologic cancer cell panel viability, ATPlite luminescence, 48 h; series mostly up to 57.5 µM
Outline: as §1

HeLa = experiment: as above; conditions: Gynecologic cancer cell panel viability, ATPlite luminescence, 48 h; series mostly up to 57.5 µM
Outline: as §1

Hek293T = experiment: as above; conditions: Gynecologic cancer cell panel viability, ATPlite luminescence, 48 h, control line for the selectivity index; series mostly up to 57.5 µM
Outline: as §1

JEG-3 = experiment: as above; conditions: Gynecologic cancer cell panel viability, ATPlite luminescence, 48 h; series mostly up to 57.5 µM
Outline: as §1

OV90 = experiment: as above; conditions: Gynecologic cancer cell panel viability, ATPlite luminescence, 48 h; series mostly up to 57.5 µM
Outline: as §1

PA-1 = experiment: as above; conditions: Gynecologic cancer cell panel viability, ATPlite luminescence, 48 h; series mostly up to 57.5 µM
Outline: as §1

SKOV3 = experiment: as above; conditions: Gynecologic cancer cell panel viability, ATPlite luminescence, 48 h; series mostly up to 57.5 µM
Outline: as §1

Tov-21-G = experiment: as above; conditions: Gynecologic cancer cell panel viability, ATPlite luminescence, 48 h; series mostly up to 57.5 µM
Outline: as §1

Tov112D = experiment: as above; conditions: Gynecologic cancer cell panel viability, ATPlite luminescence, 48 h; series mostly up to 57.5 µM
Outline: as §1

CC1=C2C(=O)C=C(CO)C2[C@H]2OC(=O)[C@H](C)[C@@H]2[C@@H](OC(=O)Cc2ccc(O)cc2)C1 (stereo not given in full)
inactive: outcome (NIH3T3) inactive [at 17.4 µM] | Potency (C33A) | Potency (CAOV3) | outcome (CASKI) | Potency (Es-2) | Potency (HeLa) | Potency (Hek293T) | Potency (JEG-3) | Potency (OV90) | Potency (PA-1) | Potency (SKOV3) | Potency (Tov-21-G) | Potency (Tov112D)

O=C(NC1Cc2ccccc2N(C[C@@H](O)CO)C1=O)c1cc2cc(Cl)sc2[nH]1 (stereo not given in full)
inactive: outcome (NIH3T3) | Potency (C33A) | Potency (CAOV3) | outcome (CASKI) | Potency (Es-2) | Potency (HeLa) | Potency (Hek293T) | Potency (JEG-3) | Potency (OV90) | Potency (PA-1) | Potency (SKOV3) | Potency (Tov-21-G) | Potency (Tov112D)

C=C1C[C@@]2(O)O[C@@]3(C[C@H]2C(C)C)[C@@H](C)CC[C@@H]13
inactive: outcome (NIH3T3) | Potency (C33A) | Potency (CAOV3) | outcome (CASKI) | Potency (Es-2) | Potency (HeLa) | Potency (Hek293T) | Potency (JEG-3) | Potency (OV90) | Potency (PA-1) | Potency (SKOV3) | Potency (Tov-21-G) | Potency (Tov112D)

Cc1oc2nc3c(c(NC(=O)CN4CCCC4=O)c2c1C)CCCC3
inactive: outcome (NIH3T3) | Potency (C33A) | Potency (CAOV3) | outcome (CASKI) | Potency (Es-2) | Potency (HeLa) | Potency (Hek293T) | Potency (JEG-3) | Potency (OV90) | Potency (PA-1) | Potency (SKOV3) | Potency (Tov-21-G)

CC(=O)OC(C)(C)/C=C/C(=O)[C@](C)(O)C1[C@H](O)C[C@@]2(C)[C@@H]3CC=C4[C@@H](C[C@H](O[C@@H]5O[C@H](CO)[C@@H](O)[C@H](O)[C@H]5O)C(=O)C4(C)C)[C@]3(C)C(=O)C[C@]12C (stereo not given in full)
inactive: outcome (NIH3T3) inactive [at 17.4 µM] | Potency (C33A) | Potency (CAOV3) | outcome (CASKI) | Potency (Es-2) | Potency (HeLa) | Potency (Hek293T) | Potency (JEG-3) | Potency (OV90) | Potency (PA-1) | Potency (SKOV3) | Potency (Tov-21-G) | Potency (Tov112D)

C=C1CC2C3(C)C=CC(=O)OC(C)(C)C3CC(OC(C)=O)C2(C)C2C(=O)OC(C)C(=O)C12C (stereo not given)
inactive: outcome (NIH3T3) inactive [at 17.4 µM] | Potency (C33A) | Potency (CAOV3) | outcome (CASKI) | Potency (Es-2) | Potency (HeLa) | Potency (Hek293T) | Potency (JEG-3) | Potency (OV90) | Potency (PA-1) | Potency (SKOV3) | Potency (Tov-21-G) | Potency (Tov112D)

Cc1nc2cc(-c3cc(F)cc(C#N)c3)ccc2s1
inactive: outcome (NIH3T3) | Potency (C33A) | Potency (CAOV3) | outcome (CASKI) | Potency (Es-2) | Potency (HeLa) | Potency (Hek293T) | Potency (JEG-3) | Potency (OV90) | Potency (PA-1) | Potency (SKOV3) | Potency (Tov-21-G) | Potency (Tov112D)

C[C@@H]1O[C@@H](O[C@H]2[C@H](Oc3cc(O)c(C(=O)CCc4ccc(O)cc4)c(O)c3)O[C@H](CO)[C@@H](O)[C@@H]2O)[C@H](O)[C@H](O)[C@H]1O
inactive: outcome (NIH3T3) | Potency (C33A) | Potency (CAOV3) | outcome (CASKI) | Potency (Es-2) | Potency (HeLa) | Potency (Hek293T) | Potency (JEG-3) | Potency (OV90) | Potency (PA-1) | Potency (SKOV3) | Potency (Tov-21-G) | Potency (Tov112D)

CC(C)Oc1ccc(-c2nc(-c3cccc4c3CCC4NCCC(=O)O)no2)cc1C#N (stereo not given)
inactive: outcome (NIH3T3) | Potency (C33A) | Potency (CAOV3) | outcome (CASKI) | Potency (Es-2) | Potency (HeLa) | Potency (Hek293T) | Potency (JEG-3) | Potency (OV90) | Potency (PA-1) | Potency (SKOV3) | Potency (Tov-21-G) | Potency (Tov112D)

CC(=O)OCC1OC(O[C@H]2CC[C@@]3(C)C(CC[C@]4(C)C3CC=C3[C@@H]5CC(C)(C)CC[C@]5(C(=O)O)CC[C@]34C)[C@]2(C)CO)C(O)C(O)C1OC1OC(C)C(O)C(OC2OCC(O)C(O)C2O)C1O (stereo not given in full)
inactive: outcome (NIH3T3) inactive [at 9.27 µM] | activity change, negative = cytotoxicity (C33A) -0.849% [at 11.6 µM] | activity change, negative = cytotoxicity (CAOV3) 3.79% [at 11.6 µM] | activity change, negative = cytotoxicity (CASKI) 14.3% [at 11.6 µM] | activity change, negative = cytotoxicity (Es-2) 2.8% [at 11.6 µM] | activity change, negative = cytotoxicity (HeLa) 8.24% [at 11.6 µM] | activity change, negative = cytotoxicity (Hek293T) 6.88% [at 11.6 µM] | activity change, negative = cytotoxicity (JEG-3) 4.64% [at 11.6 µM] | activity change, negative = cytotoxicity (OV90) -3.49% [at 11.6 µM] | activity change, negative = cytotoxicity (PA-1) -3.48% [at 11.6 µM] | activity change, negative = cytotoxicity (SKOV3) 19.9% [at 11.6 µM] | activity change, negative = cytotoxicity (Tov-21-G) 6.07% [at 11.6 µM] | activity change, negative = cytotoxicity (Tov112D) 0% [at 11.6 µM]

COC(=O)[C@]1(C)CCC[C@@]2(C)[C@@H]3CC[C@@H]4C[C@@]3(CC[C@@H]21)C[C@H]4C(=O)O
inactive: outcome (NIH3T3) | Potency (C33A) | Potency (CAOV3) | outcome (CASKI) | Potency (Es-2) | Potency (HeLa) | Potency (Hek293T) | Potency (JEG-3) | Potency (OV90) | Potency (PA-1) | Potency (SKOV3) | Potency (Tov-21-G) | Potency (Tov112D)

C=C1CC[C@]2(C(=O)O[C@@H]3O[C@H](CO)[C@@H](O)[C@H](O)[C@H]3O)CC[C@]3(C)C(=CCC4[C@@]5(C)C[C@H](O)[C@@H](O[C@@H]6O[C@H](C(=O)O)[C@@H](O)[C@H](O)[C@H]6O)[C@](C)(C=O)C5CC[C@]43C)C2C1 (stereo not given in full)
inactive: outcome (NIH3T3) inactive [at 9.27 µM] | activity change, negative = cytotoxicity (C33A) 1.71% [at 11.6 µM] | activity change, negative = cytotoxicity (CAOV3) -2.86% [at 11.6 µM] | activity change, negative = cytotoxicity (CASKI) -3.95% [at 11.6 µM] | activity change, negative = cytotoxicity (Es-2) 1.14% [at 11.6 µM] | activity change, negative = cytotoxicity (HeLa) 4.56% [at 11.6 µM] | activity change, negative = cytotoxicity (Hek293T) 2.33% [at 11.6 µM] | activity change, negative = cytotoxicity (JEG-3) -0.564% [at 11.6 µM] | activity change, negative = cytotoxicity (OV90) 2.48% [at 11.6 µM] | activity change, negative = cytotoxicity (PA-1) 8.86% [at 11.6 µM] | activity change, negative = cytotoxicity (SKOV3) -9% [at 11.6 µM] | activity change, negative = cytotoxicity (Tov-21-G) 6.07% [at 11.6 µM] | activity change, negative = cytotoxicity (Tov112D) 5.76% [at 11.6 µM]
